Experimental data published in PubChem BioAssay (NCI).
“And” between values parts separate entries of the source, which are not always exact repeats. Identical values can stand only once. Compounds without any hit were thinned out: in the full panel of roughly 83,000, 20% have a hit.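 Assay: single dose, 48 h. Readout: percent growth (0 = no net growth; negative = cell death). Active: <10.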 The source made the active and inactive calls.

Assays:
Test in all cases: NCI-60 one-dose screen, 48 h (100 = growth as untreated, 0 = no growth, -100 = all killed)
Conditions in all cases: 10 µM unless noted
NCI-H23 lung = system: NCI-H23 lung
NCI-H226 lung = system: NCI-H226 lung
NCI-H322M lung = system: NCI-H322M lung
HOP-62 NSCLC = system: HOP-62 NSCLC
NCI-H460 lung = system: NCI-H460 lung
HOP-92 NSCLC = system: HOP-92 NSCLC
NCI-H522 lung = system: NCI-H522 lung
A549/ATCC NSCLC = system: A549/ATCC NSCLC
786-0 renal = system: 786-0 renal
COLO 205 colon = system: COLO 205 colon
DU-145 prostate = system: DU-145 prostate
K-562 leukemia = system: K-562 leukemia
MALME-3M melanoma = system: MALME-3M melanoma
MDA-MB-231 breast = system: MDA-MB-231 breast
RXF 393 renal = system: RXF 393 renal
SF-268 CNS = system: SF-268 CNS
SF-295 CNS = system: SF-295 CNS
SF-539 CNS = system: SF-539 CNS
UACC-257 melanoma = system: UACC-257 melanoma
M14 melanoma = system: M14 melanoma

| Structure (SMILES) | growth (NCI-H23 lung) | growth (NCI-H226 lung) | growth (NCI-H322M lung) | growth (HOP-62 NSCLC) | growth (NCI-H460 lung) | growth (HOP-92 NSCLC) | growth (NCI-H522 lung) | growth (A549/ATCC NSCLC) | growth (786-0 renal) | growth (COLO 205 colon) | growth (DU-145 prostate) | growth (K-562 leukemia) | growth (MALME-3M melanoma) | growth (MDA-MB-231 breast) | growth (RXF 393 renal) | growth (SF-268 CNS) | growth (SF-295 CNS) | growth (SF-539 CNS) | growth (UACC-257 melanoma) | growth (M14 melanoma) |
| --- | --- | --- | --- | --- | --- | --- | --- | --- | --- | --- | --- | --- | --- | --- | --- | --- | --- | --- | --- | --- |
| CC/C(Cc1ccccc1)=C(\c1ccc(OCCN2CCCC2)cc1)c1ccc(OC(=O)NCc2ccccc2)cc1 | 90.8% (inactive) | 92.1% (inactive) | 84.9% (inactive) | 76.7% (inactive) | -45.2% (active) | 38.6% (inactive) | 81.5% (inactive) | 42.4% (inactive) | 20.7% (inactive) | -66.6% (active) | 61.1% (inactive) | -39.1% (active) | -59.6% (active) | 51.6% (inactive) | 56.5% (inactive) | 67.7% (inactive) | 86.2% (inactive) | 59% (inactive) | 58.1% (inactive) | -60.7% (active) |
| C[N+]1(CC#CC[N+]2(C)CCCC2)CCCC1 | 111% (inactive) | 91.1% (inactive) | 99.8% (inactive) | 105% (inactive) | 106% (inactive) | 90.6% (inactive) | 99.5% (inactive) | 107% (inactive) | 99.2% (inactive) | 103% (inactive) | 106% (inactive) | 106% (inactive) | 99% (inactive) | 102% (inactive) | 103% (inactive) | 95.9% (inactive) | 98.6% (inactive) | 105% (inactive) | 105% (inactive) | 103% (inactive) |
| COC(=O)C1=CCCN(C)C1 | 104% (inactive) and 101% (inactive) | 100% (inactive) and 101% (inactive) | 96.2% (inactive) and 82.7% (inactive) | 109% (inactive) | 110% (inactive) and 106% (inactive) | 76.9% (inactive) | 96.8% (inactive) and 73.1% (inactive) | 101% (inactive) | 100% (inactive) and 101% (inactive) | 114% (inactive) and 121% (inactive) | 111% (inactive) and 112% (inactive) | 93.2% (inactive) and 104% (inactive) | 96.2% (inactive) and 109% (inactive) | 115% (inactive) and 107% (inactive) | 102% (inactive) and 106% (inactive) | 116% (inactive) and 104% (inactive) | 97.9% (inactive) and 98.3% (inactive) | 103% (inactive) and 109% (inactive) | 96.8% (inactive) | 98% (inactive) and 100% (inactive) |
| C[C@]12CC[C@H](O)C[C@@H]1CC[C@@H]1[C@@H]2CC[C@]2(C)OC(=O)CC[C@@H]12 | 108% (inactive) | 102% (inactive) | 87.2% (inactive) | 97.3% (inactive) | 109% (inactive) | 91.1% (inactive) | 81.2% (inactive) | 72.8% (inactive) | 88.7% (inactive) | 72.5% (inactive) | 107% (inactive) | 118% (inactive) | 82.7% (inactive) | 91.1% (inactive) | 117% (inactive) | 98.7% (inactive) | 93.9% (inactive) | 95.9% (inactive) | 73.7% (inactive) | 100% (inactive) |
| CO[C@@H]([CH2][Hg][O]C(=O)c1ccccc1)[C@@H]([CH2][Hg][O]C(=O)c1ccccc1)OC | 102% (inactive) | 93.2% (inactive) | 105% (inactive) | 81.8% (inactive) | 103% (inactive) | 114% (inactive) | -53.9% (active) | 95.6% (inactive) | 101% (inactive) | 84.8% (inactive) | 91.4% (inactive) | 30.1% (inactive) | 35.6% (inactive) | 88.9% (inactive) | 114% (inactive) | 102% (inactive) | 106% (inactive) | 102% (inactive) | 90.7% (inactive) | 79.5% (inactive) |
| Cc1cc2c(cc1-c1ccnc(/C=C/C(=O)O)c1)C(C)(C)CCC2(C)C | 88.1% (inactive) | 78.8% (inactive) | 106% (inactive) | 96.8% (inactive) | 85.3% (inactive) | 56.5% (inactive) | 76.2% (inactive) | 77.1% (inactive) | 79.6% (inactive) | 124% (inactive) | 105% (inactive) | 85.5% (inactive) | 64.8% (inactive) | 75.5% (inactive) | 79.4% (inactive) | 86.6% (inactive) | 88.6% (inactive) | 78.2% (inactive) | 87.4% (inactive) | 78.2% (inactive) |
| O=[N+]([O-])c1ccc2scc3c4ccccc4nc-3c2c1 | 30.7% (inactive) | -32.4% (active) | 58.1% (inactive) | 2.95% (active) | 42.7% (inactive) | -61.8% (active) | -88.8% (active) | 18.9% (inactive) | -82.9% (active) | -55.6% (active) | -7.89% (active) | 3.96% (active) | -45% (active) | -76.1% (active) | -96.8% (active) | -0.718% (active) | 84.7% (inactive) | -45% (active) | -59.9% (active) | -54.8% (active) |
| Oc1cc(N2CC2)c(O)cc1N1CC1 | -37.9% (active) | -16.4% (active) | 20.4% (inactive) | -12.8% (active) | -14.6% (active) | 5.86% (active) | -74.7% (active) | -1.9% (active) | 22.3% (inactive) | -72.7% (active) | 9.43% (active) | 17.1% (inactive) | -89.6% (active) | 96.9% (inactive) | -78% (active) | 7.87% (active) | 15.9% (inactive) | -12% (active) | -47.1% (active) | -50.4% (active) |
| Nc1c(Cl)c(Cl)nc(C(=O)O)c1Cl | 104% (inactive) | 102% (inactive) | 80.8% (inactive) | 86.9% (inactive) | 102% (inactive) | 106% (inactive) | 98.6% (inactive) | 108% (inactive) | 103% (inactive) | 117% (inactive) | 120% (inactive) | 83.8% (inactive) | 83.5% (inactive) | 106% (inactive) | 136% (inactive) | 111% (inactive) | 98.6% (inactive) | 84.9% (inactive) | 108% (inactive) | 104% (inactive) |
| O=C(CCCN1CCC2(CC1)C(=O)NCN2c1ccccc1)c1ccc(F)cc1 | 95.1% (inactive) and 49.3% (inactive) | 117% (inactive) and 102% (inactive) | 97.5% (inactive) and 81.5% (inactive) | 79.1% (inactive) and -10.2% (active) | 108% (inactive) and 94.1% (inactive) | 96.7% (inactive) and 67.2% (inactive) | 108% (inactive) and 80.4% (inactive) | 103% (inactive) and 89.3% (inactive) | 101% (inactive) and 88.3% (inactive) | 34.3% (inactive) and -64.9% (active) | 79% (inactive) and 34% (inactive) | 86% (inactive) and 85.1% (inactive) | 96.1% (inactive) and 92.9% (inactive) | 103% (inactive) and 74.2% (inactive) | 116% (inactive) and 105% (inactive) | 91.1% (inactive) and 62.8% (inactive) | 96.3% (inactive) and 63.4% (inactive) | 124% (inactive) and 62.6% (inactive) | 33.6% (inactive) and 21.6% (inactive) | 80.8% (inactive) and 54% (inactive) |
| CC(C)CCC1C(=O)NC(=O)NC1=O | 99.4% (inactive) | 116% (inactive) | 94.4% (inactive) | 87.4% (inactive) | 97.7% (inactive) | 109% (inactive) | 79.4% (inactive) | 78.5% (inactive) | 104% (inactive) | 100% (inactive) | 109% (inactive) | 109% (inactive) | 88.9% (inactive) | 97.3% (inactive) | 117% (inactive) | 96.2% (inactive) | 98.4% (inactive) |  | 95.5% (inactive) | 99.9% (inactive) |
| C[C@]12CC[C@H]3[C@@H](C[C@@H]4SC(Nc5cccc(F)c5)=N[C@@]45CC(=O)CC[C@]35C)[C@@H]1CCC2=O | 55.1% (inactive) | 71.9% (inactive) | 55.8% (inactive) | 20.4% (inactive) | 52% (inactive) | 68.9% (inactive) | -43.7% (active) | 35.4% (inactive) | -13.9% (active) | 47.6% (inactive) | 17.2% (inactive) | -0.515% (active) | 22.8% (inactive) | 38.2% (inactive) | -28.4% (active) | 55.7% (inactive) | -18.8% (active) | -5.93% (active) | 73% (inactive) | 44.8% (inactive) |
| O=S(OO)c1cc(Cl)c(O)c(Cl)c1 (centres undefined) | 101% (inactive) | 109% (inactive) | 97.7% (inactive) | 105% (inactive) | 102% (inactive) | 92.1% (inactive) | 102% (inactive) | 94.7% (inactive) | 97.1% (inactive) | 117% (inactive) | 113% (inactive) | 107% (inactive) | 115% (inactive) | 110% (inactive) | 106% (inactive) | 103% (inactive) | 94.3% (inactive) | 95.7% (inactive) | 99.6% (inactive) | 107% (inactive) |
